This is a sample that favours compounds with a hit; in the whole collection about 6.8% have one here.
PINK1 expr mod: A Quantitative High throughput Screen to Identify Chemical Modulators of PINK1 Expression. Potency, µM (titrated, usually from 76.6 µM), for the others: at the top dose activation (PINK1 increase), most hits filed as activators. 410,000 compounds, 0.2% hits. PINK1 immunofluorescence, high-content cytometry, 24 h; active = well fitted activation curve with a large enough effect; inconclusive = small, poorly fitted or top-dose-only effect; cell line not stated here; also: % of control where 0% means no effect; nearly all actives have a fitted effect of over 65% in size
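Stable cell line treated 24 h with compounds at 5 concentrations (CCCP controls), then fixed and immunostained for PINK1 plus nuclear and cell stains; PINK1 immunofluorescence quantified by laser-scanning microplate cytometry.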
TSG101-PTAP inh: qHTS Assay for Iinhibitors of HIV-1 Budding by Blocking the Interaction of PTAP/TSG101. Fluorescence polarization, FITC-PTAP peptide / Tsg101 binding. Potency, µM (titrated, usually from 115 µM), for the others: top-dose activity change, negative = inhibition, hits mostly inhibitors. 340,000 tested, under 10 active. AID 493005, 2010; active = well fitted inhibition curve with a large enough effect in the main read-out, with a control signal flat, not every such curve was filed as active; inconclusive = small, poorly fitted or top-dose-only effect, or effect the other way, or a change in a side signal; inactive = no such curve, though single readings can be large or run the other way; also: % of control where 0% means no effect
Target sequence (Q99816 whole entry, looked up): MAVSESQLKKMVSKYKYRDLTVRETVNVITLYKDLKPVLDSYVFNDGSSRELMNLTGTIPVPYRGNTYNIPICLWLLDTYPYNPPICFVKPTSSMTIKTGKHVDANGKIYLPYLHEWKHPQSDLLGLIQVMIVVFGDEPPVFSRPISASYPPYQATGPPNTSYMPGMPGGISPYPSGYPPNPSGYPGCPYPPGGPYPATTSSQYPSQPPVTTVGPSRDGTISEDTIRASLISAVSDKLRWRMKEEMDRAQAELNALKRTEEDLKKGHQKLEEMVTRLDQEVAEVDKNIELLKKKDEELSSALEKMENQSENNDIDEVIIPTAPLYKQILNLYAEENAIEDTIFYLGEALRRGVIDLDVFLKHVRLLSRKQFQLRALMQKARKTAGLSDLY
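Fluorescence polarization binding of Tsg101 binding domain (10 uM final) to FITC-labeled PTAP peptide (50 nM final) in HEPES pH 7.5 buffer with NaCl, Tween 20, EDTA, TCEP. Compounds added before peptide; binding 20 min at RT.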
MCF10A rereplic: A quantitative high throughput screen for small molecules that induce DNA re-replication in MCF 10a normal breast cells; MCF 10A DNA re-replication, Hoechst nuclear intensity, 48 h; Potency, µM (titrated, usually from 46.1 µM), for inactives: at the highest dose activity, positive = re-replication, usual class: activators; 350,000 compounds, 2.9% hits; AID 624296, 2012; also: % of control where 0% means no effect; nearly all actives have a fitted effect of over 50% in size
SW480 rerep: A quantitative high throughput screen for small molecules that induce DNA re-replication in SW480 colon adenocarcinoma cells. SW480 DNA re-replication, Hoechst DNA content imaging, 48 h. 340,000 compounds, 1.8% hits. Potency, µM (series often up to 46.1 µM), inactives show top-dose re-replication activation, most hits filed as activators; also: % of control where 0% means no effect; nearly all actives have a fitted effect of over 55% in size
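Compounds, transferred as 23 nL by pin tool, were incubated with cells for 48 hr; DNA content per nucleus was then quantified by Hoechst staining and fluorescence plate imaging.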
KB-3-1 tox: qHTS assay for MDR1-selective chemotherapeutics: Primary screen using the parental adenocarcinoma cell KB-3-1; KB-3-1 viability, CellTiter-Glo ATP luminescence, 72 h; Potency, µM (doses to about 46.1 µM), actives largely listed as cytotoxic; 400,000 compounds, 1.4% hits; AID 1347075, 2019; also: % is scaled to controls: 0 for no effect and ±100 for the full control effect; nearly all actives have a fitted effect of over 60% in size
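Cells are dispensed, compounds pinned in, plates held at 37 °C for 72 h, then CellTiter-Glo is added and luminescence read after 10 minutes. Cell line: parental KB-3-1 in phenol-red-free DMEM, 10% FBS.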
KB-V1 cytotox: qHTS assay for MDR1-selective chemotherapeutics: Primary screen using the drug-selected MDR subline cells KB-V1; KB-V1 MDR cells viability, CellTiter-Glo, 72 h; Potency, µM (highest dose often 46.1 µM), hits mostly cytotoxic; AID 1347076, 2019; 400,000 compounds, 3.4% hits; also: % is scaled to controls: 0 for no effect and ±100 for the full control effect; nearly all actives have a fitted effect of over 60% in size
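In this primary screen, KB-V1 cells overexpressing P-gp are incubated with library compounds (lowest to highest concentration) for 72 h at 37 degrees C before a luminescent ATP viability read.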
Active calls of the source: *; i = inactive; ? = inconclusive; . = no result given; ! = a repeat was not active; [ ] = remark or other dose. Unless noted, calls follow the shape of the dose curve; as a rule, active = well fitted curve in the direction sought with a large enough effect; inconclusive = small, poorly fitted or top-dose-only effect, or another doubt; inactive = no such curve, though single readings can be large; an effect the other way counts as inactive or inconclusive. Potency is read from the fitted curve at half-maximal effect.

SMILES	PINK1 expr mod	TSG101-PTAP inh	MCF10A rereplic	SW480 rerep	KB-3-1 tox	KB-V1 cytotox
O=C(CNC(c1ccccc1)c1ccccc1)Nc1ccccc1-c1ccccc1	0%	2%	?	3%	?	15µM*
N#C/C(=C/c1ccc(N2CCCCCC2)o1)c1ccc(F)cc1	21%	?	3.3µM*	12µM*	?	?
O=C(NCc1cccc(C(F)(F)F)c1)C1CC(c2ccccc2C(F)(F)F)=NO1 (stereo unspecified)	2%	.	23µM*	?	?	?
Cc1ccc(-n2ncc3c(N(C)Cc4ccccc4)ncnc32)cc1	0%	.	.	.	?	i
O=C(NNC(=S)NC(=O)c1ccccc1)c1cccnc1	2%	-6%	1%	1%	i	i
CCOC(=O)c1c(C)n(-c2ccccc2)c2ccc(OC(=O)c3cccc(Cl)c3)cc12	-1%	.	.	.	i	i
CCC1CCC(N2CCN(c3cccc(OC)c3)CC2)CC1 (stereo unspecified)	1%	2%	5.2µM*	-54%	i	i
COc1cccc(Oc2nc(C)nc3c2oc2ccccc23)c1	0%	.	.	.	i	i
Cc1nn(Cc2ccc(C(=O)Nc3ccccc3F)cc2)c(C)c1Cl	10%	-4%	23µM*	-7%	i	i
Cc1ccccc1CSc1nnc(-c2cccs2)n1Cc1ccco1	-1%[38.3 µM]	-6%	?	-1%	i	5.8µM*
CC(C)c1ccc(S(=O)(=O)N2CCC(C(=O)N3CCN(c4cccc(Cl)c4)CC3)CC2)cc1	1%	-7%	?	4%	i	i
COc1ccc(-c2ccc3[nH]c4c(c3c2)CCN2C(=O)[C@@H]([C@H](C)O)[C@@H](N(C)C(=O)Nc3cc(Cl)cc(Cl)c3)C[C@@H]42)cc1	6%	.	.	.	?	i
O=C(CN1C(=O)C2(SCC(=O)N2c2ccccc2)c2ccccc21)NCc1ccccc1Cl (stereo unspecified)	3%	.	.	.	i	i
O=C(NCCN1C(=O)S/C(=C\c2ccccc2Cl)C1=O)C1=COCCO1	?	-5%	7.3µM*	?	?	?
Cc1ccc(-c2cn3nc(N4CCCC(C(=O)Nc5ccc(F)cc5)C4)sc3n2)cc1 (stereo unspecified)	0%	.	.	.	i	i
Cc1ccc(C)c(N2CCN(C(=O)c3ccc(CS(=O)Cc4ccc(Cl)cc4)o3)CC2)c1 (stereo unspecified)	4%	-4%	?	16µM*	i	?
CCC(C)NC(=O)CSc1ccc(S(=O)(=O)N(C)C2CCCCC2)cn1 (stereo unspecified)	0%	-2%	8%	-3%	i	12µM*
CCCCNC(=O)c1c(-c2ccccc2)c(-c2ccccc2)nn(C)c1=O	1%	.	.	.	.	.
Cc1ccc(NS(=O)(=O)c2ccc(C3CCCCC3)cc2)cc1	-6%	-1%	23µM*	-4%	?	21µM*
CCCCn1c(=N)n(CC(O)COc2ccccc2)c2ccccc21 (stereo unspecified)	3%	-1%	1%	?	?	21µM*
COc1cc(CNn2nnnc2N)ccc1OCc1c(Cl)cccc1Cl	4%[38.3 µM]	2%	0%	0%	16µM*	15µM*
COc1ccccc1NC(=O)C1CCCCN1S(=O)(=O)c1ccc(F)cc1 (stereo unspecified)	-5%	-7%	9%	0%	i	5.2µM*
COc1cccc(-c2c(-c3cc(OC)cc(OC)c3)n(C)c3ccc(-c4ccc(OC)nc4)cc23)c1	9%	-5%	3%	-18%[9.22 µM]	i	?
NC(=S)N/N=C/c1ccc(-c2ccccc2)o1	1%	-4%	0.73µM*	22%	i	?
COC(=O)c1ccccc1NC(=O)CCc1c(C)nc2c(c(C)nn2-c2ccccc2)c1C	2%	.	.	.	i	i
SMILES	PINK1 expr mod	TSG101-PTAP inh	MCF10A rereplic	SW480 rerep	KB-3-1 tox	KB-V1 cytotox
NC(=S)N=Nc1c(O)n(Cc2ccccc2)c2ccccc12	?	-1%	15%	-7%	i	i
CCOC(=O)c1c(NC(=O)CCS(=O)(=O)c2ccccc2)sc2c1CC(C)(C)NC2(C)C	0%	1%	18µM*	?	i	?
COc1ccc(Cc2nn3c(-c4ccccc4OC)nnc3s2)cc1	-1%	2%	-2%	-12%	i	?
CCn1c(=O)c(C(=O)NNC(=O)c2cccc(Cl)c2)c(O)c2ccccc21	3%	-9%	23µM*	?	i	?
COc1ccc(CCc2c[nH]c(=O)c3cncnc23)cc1OC	2%	.	.	.	.	.
CCC(=O)N1c2ccc(S(=O)(=O)NCc3cccc(OC)c3)cc2CC1C (stereo unspecified)	1%	.	.	.	i	i
COc1ccc(C2Nc3ccccc3C(=O)N2O)cc1OC (stereo unspecified)	-2%	-1%	-1%	?	i	15µM*
O=S(=O)(N/N=C/c1ccccc1OCc1ccc(Cl)cc1)c1ccccc1	12%	?	3.3µM*	?	?	16µM*
CN(C)CCSc1nc(O)c(-c2ccccc2)c(=O)n1-c1ccccc1	-2%	-3%	-2%	-10%	i	i
O=C(COc1ccccc1)Nc1nc(-c2ccc(S(=O)(=O)N3CCOCC3)cc2)cs1	3%	-8%	?	2%	i	i
CN(C)c1ccc(/C=C(\NC(=O)c2ccccc2)C(=O)NCc2cccnc2)cc1	1%	13%	7%	-24%	i	i
CC(C)(CO)NC(=O)c1cnn(-c2ncc3c(n2)-c2ccccc2CC3)c1C1CC1	-1%	.	.	.	.	.
Cc1ccc(-n2nc(CO)c(C(=O)NCCCCc3ccccc3)n2)cc1C	1%	.	.	.	.	.
NC(=O)c1ccccc1NC(=O)/C=C/c1ccc(Cl)cc1	18%[38.3 µM]	.	18%	-1%	i	15µM*

Source: PubChem BioAssay (National Center for Advancing Translational Sciences (NCATS))
